These results are taken from PubChem BioAssay.

A short description of assay [1]: small molecules captured by biotinylated probe aFSTL3 – biochemical, small-molecule microarray, fluorescence 635/667, stem cell growth factor project, primary screen (AID 1064).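 Also: measures binding of the biotinylated anti-FSTL3 antibody to printed compounds.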 The note with it: higher = more signal.
A short description of assay [2]: binders from COS7 lysate, DM2A8 probe, primary screen, torsin A project, cell lysate, small-molecule microarray, fluorescence 635/667 (AID 1065). The note with it: higher = more signal, COS7 lysate expressing mutant human TOR1A.
Assay [3] can be described thus: small molecules captured by biotinylated probe aFGF2 – biochemical, small-molecule microarray, fluorescence 635/667, stem cell growth factor project, primary screen (AID 1067).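 Also: measures binding of biotinylated aFGF2 protein to printed compounds on slides; z-score merges feature fluorescence and signal-to-noise across triplicate slides.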 To be noted: higher = more signal.
Assay [4] can be described thus: small molecules captured by biotinylated probe aFGF10 – biochemical, small-molecule microarray, fluorescence 635/667, stem cell growth factor project, primary screen (AID 1071).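 Also: score merges 667 nm spot intensity and signal to noise from triplicate slides.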 The note with it: higher = more signal.
The target in assay [5] is Neurogenic locus notch homolog protein 2 (Homo sapiens) (UniProt Q04721). Put plainly: small molecules binding Notch2 protein – biochemical, small-molecule microarray, 635 nm fluorescence, stem cell growth factors, primary screen (AID 1073). To be noted: higher = more signal.
Assay [6] has as its target Pro-neuregulin-1, membrane-bound isoform (Homo sapiens) (UniProt Q02297). Put plainly: small molecules binding neuregulin-1 protein – biochemical, small-molecule microarray, fluorescence 635/667, psychiatric disease protein project, primary screen (AID 1075).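 Also: score combines 667 nm spot fluorescence with signal to noise.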 The note with it: NRG1 binding, 635 nm fluorescence, higher = more signal.
Assay [7] relates to Neuregulin-1 EGF-like domain. Nature of the assay: small molecules binding NRG1 EGF domain – biochemical, small-molecule microarray, 635 nm fluorescence, primary screen (AID 1081).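 Also: binding of the protein to compounds printed on small-molecule microarray slides.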 The note with it: higher = more signal.
Assay [8] can be described thus: FRG1 expression reporter modulators in myotubes – cell-based, C2C12 myotubes, firefly/Renilla luciferase, luminescence, FRG1 inhibition for FSHD, primary screen (AID 1084). To be noted: FRG1 promoter luciferase, higher = more signal, called active from +8 up or from −8 down.
Assay [9] is described as follows: small molecules captured by biotinylated probe aFST – biochemical, small-molecule microarray, fluorescence 635/667, stem cell growth factor project, primary screen (AID 1086).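 Also: score merges 667 nm fluorescence with signal-to-noise of each printed compound spot.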 To be noted: higher = more signal.
The nature of assay [10]: binders of probe aHhip on microarray, primary screen, stem cell growth factor project, biochemical, small-molecule microarray, fluorescence 635/667 (AID 1087).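 Also: score merges spot fluorescence at 667nm with spot signal to noise ratio.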 To be noted: higher = more signal.

Active and inactive are the calls of the source.

Sequence of Pro-neuregulin-1, membrane-bound isoform (Homo sapiens) (Q02297 whole entry, looked up, the tested form may be a part, canonical isoform): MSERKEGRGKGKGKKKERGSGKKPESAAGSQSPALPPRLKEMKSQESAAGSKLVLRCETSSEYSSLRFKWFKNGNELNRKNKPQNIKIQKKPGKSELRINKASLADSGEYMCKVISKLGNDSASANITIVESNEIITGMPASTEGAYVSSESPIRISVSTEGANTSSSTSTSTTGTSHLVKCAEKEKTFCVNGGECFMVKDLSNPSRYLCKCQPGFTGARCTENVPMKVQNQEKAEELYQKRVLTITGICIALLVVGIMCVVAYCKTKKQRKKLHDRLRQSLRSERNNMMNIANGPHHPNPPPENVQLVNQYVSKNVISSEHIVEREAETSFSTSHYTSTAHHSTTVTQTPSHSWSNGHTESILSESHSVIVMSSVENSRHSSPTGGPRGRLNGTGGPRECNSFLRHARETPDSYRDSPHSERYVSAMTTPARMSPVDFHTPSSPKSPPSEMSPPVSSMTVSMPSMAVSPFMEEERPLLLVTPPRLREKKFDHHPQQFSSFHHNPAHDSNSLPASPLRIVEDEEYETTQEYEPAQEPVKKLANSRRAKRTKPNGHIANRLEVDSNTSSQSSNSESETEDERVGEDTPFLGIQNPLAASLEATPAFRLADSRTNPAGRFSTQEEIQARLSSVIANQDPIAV
Sequence of Neurogenic locus notch homolog protein 2 (Homo sapiens) (Q04721 whole entry, looked up, canonical isoform): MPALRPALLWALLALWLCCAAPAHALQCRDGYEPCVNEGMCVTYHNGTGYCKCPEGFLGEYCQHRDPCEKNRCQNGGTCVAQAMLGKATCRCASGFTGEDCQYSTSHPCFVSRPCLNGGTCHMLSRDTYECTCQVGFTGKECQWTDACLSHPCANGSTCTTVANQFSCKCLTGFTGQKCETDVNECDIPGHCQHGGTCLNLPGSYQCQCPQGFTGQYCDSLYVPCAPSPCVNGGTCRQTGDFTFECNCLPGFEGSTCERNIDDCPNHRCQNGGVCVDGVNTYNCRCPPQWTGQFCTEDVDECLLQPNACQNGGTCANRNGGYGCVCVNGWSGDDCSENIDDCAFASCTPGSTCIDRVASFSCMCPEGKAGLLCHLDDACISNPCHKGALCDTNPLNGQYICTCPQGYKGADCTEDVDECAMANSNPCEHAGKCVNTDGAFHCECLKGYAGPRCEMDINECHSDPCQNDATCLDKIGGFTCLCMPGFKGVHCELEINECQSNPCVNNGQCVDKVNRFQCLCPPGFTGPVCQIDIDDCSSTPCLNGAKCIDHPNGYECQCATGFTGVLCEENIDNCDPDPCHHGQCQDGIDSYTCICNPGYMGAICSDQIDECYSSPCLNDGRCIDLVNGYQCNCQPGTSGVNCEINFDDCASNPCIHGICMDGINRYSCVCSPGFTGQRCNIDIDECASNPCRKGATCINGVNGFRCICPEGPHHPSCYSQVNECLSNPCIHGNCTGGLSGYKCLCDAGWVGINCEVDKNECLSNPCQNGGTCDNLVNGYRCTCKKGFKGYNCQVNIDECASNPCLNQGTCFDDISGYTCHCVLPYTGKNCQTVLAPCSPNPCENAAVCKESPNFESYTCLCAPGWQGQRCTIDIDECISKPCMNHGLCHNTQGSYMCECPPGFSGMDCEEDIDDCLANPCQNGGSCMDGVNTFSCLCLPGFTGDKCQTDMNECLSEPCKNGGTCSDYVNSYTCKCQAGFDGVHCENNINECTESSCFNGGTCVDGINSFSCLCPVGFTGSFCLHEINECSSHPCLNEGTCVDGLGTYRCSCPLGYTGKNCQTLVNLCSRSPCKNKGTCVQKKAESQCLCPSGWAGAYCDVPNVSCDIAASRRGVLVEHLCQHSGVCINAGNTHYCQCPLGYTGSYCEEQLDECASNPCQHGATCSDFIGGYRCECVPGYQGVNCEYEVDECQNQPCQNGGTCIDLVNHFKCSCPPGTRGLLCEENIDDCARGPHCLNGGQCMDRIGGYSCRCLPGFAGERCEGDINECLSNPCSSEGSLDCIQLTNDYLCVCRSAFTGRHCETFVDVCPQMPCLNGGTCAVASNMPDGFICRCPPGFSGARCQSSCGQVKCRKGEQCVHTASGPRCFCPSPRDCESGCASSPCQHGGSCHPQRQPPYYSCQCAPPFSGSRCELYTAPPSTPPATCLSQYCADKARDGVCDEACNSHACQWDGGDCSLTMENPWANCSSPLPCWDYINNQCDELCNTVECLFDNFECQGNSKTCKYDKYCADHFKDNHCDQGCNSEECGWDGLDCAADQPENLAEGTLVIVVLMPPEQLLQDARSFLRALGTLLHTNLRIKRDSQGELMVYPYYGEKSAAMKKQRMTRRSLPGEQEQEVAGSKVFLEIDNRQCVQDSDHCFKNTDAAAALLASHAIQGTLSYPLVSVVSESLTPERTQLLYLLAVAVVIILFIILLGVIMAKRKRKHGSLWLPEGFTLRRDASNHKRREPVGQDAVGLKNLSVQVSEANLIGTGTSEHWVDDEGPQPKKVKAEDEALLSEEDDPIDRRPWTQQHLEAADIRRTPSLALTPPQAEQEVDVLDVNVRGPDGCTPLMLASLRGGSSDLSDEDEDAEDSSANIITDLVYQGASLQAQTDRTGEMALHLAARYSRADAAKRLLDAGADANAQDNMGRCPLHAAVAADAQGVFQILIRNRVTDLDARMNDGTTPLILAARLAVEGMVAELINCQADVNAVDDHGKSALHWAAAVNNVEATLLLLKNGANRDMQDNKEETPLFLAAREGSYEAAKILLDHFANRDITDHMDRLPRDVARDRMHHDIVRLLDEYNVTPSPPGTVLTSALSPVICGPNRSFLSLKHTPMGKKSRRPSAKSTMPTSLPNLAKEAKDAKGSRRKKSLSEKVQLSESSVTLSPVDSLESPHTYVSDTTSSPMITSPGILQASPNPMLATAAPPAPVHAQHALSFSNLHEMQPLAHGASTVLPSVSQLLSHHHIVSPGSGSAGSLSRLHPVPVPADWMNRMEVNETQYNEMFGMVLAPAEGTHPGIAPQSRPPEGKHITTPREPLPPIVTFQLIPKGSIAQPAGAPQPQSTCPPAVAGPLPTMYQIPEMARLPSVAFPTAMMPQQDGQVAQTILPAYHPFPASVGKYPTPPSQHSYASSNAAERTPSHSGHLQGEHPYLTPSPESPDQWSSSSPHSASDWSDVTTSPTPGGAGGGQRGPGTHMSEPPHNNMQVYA

In the case of `CCOC(=O)C1=CCC(c2ccccc2)N(S(=O)(=O)CC[Si](C)(C)C)C1` (stereo not given), the composite z-score in assay [1] is -0.264; in [2], 0.701; in [3], -0.137; in assay [4], -0.765; in assay [5] it was -0.606; in assay [6], 0.0168. Moreover, the composite z-score in [7] is -0.518; in [9] it was -0.407; in [10], -0.0994. The z-score in [8] is -3.74 (inactive).

On to `O=C1NC(=O)C2C1C=CC(C(O)c1ccccc1)N2Nc1ccc(Cl)cc1Cl` (stereo not given), for which the composite z-score was -0.324 in assay [1]; 0.299 in assay [2]; 0.162 in [3]; 0.803 in [4]; 1.54 in assay [5]; 1.37 in [6]. Also, the composite z-score in assay [7] is 1.15; in [9], 1.32; in [10] it was -0.156. Moreover, the z-score in assay [8] is -1.44 (inactive).

`C=CCOC(=O)[C@@H]1[C@H]2C(=O)O[C@H](c3ccccc3)[C@H](c3ccccc3)N2[C@H](c2ccc(OCCOC(=O)[C@@H]3C[C@@H]4C(=O)N[C@@H](CCCCN(C)C)C(=O)N4[C@@H]3c3ccc(O)cc3)cc2)[C@@]12C(=O)Nc1ccc(I)cc12`: the composite z-score in assay [1] was -0.317; in assay [2], 0.25; in [3], -0.0216; in [4] it was 0.347; in assay [5] it was 1.2; in assay [6] it was 1.11. Also, the composite z-score in assay [7] was 1.2; in [9], 0.171; in assay [10] it was -0.108. Further, the z-score in assay [8] is 0.0976 (inactive).

With `CN(C)CCCNC(=O)[C@@]1(c2ccc([N+](=O)[O-])cc2)CC(=O)N(C2CCCCC2)[C@@H]1c1ccc(CO)cc1`, the composite z-score in assay [1] is 0.4; in assay [2], 0.595; in assay [3], -0.0717; in assay [4] it was -0.466; in assay [5], -0.513; in assay [6] it was 1.52. The composite z-score in [7] is 0.692; in assay [9] it was -0.114; in [10], 0.0373. Moreover, in assay [8], the z-score was -0.767 (inactive).

For the compound `CC(C)(C)C(=O)N[C@@H](c1ccc(Cl)cc1)[C@]1(C)C[C@H]1C1CCCCC1`, the composite z-score in assay [1] stood at 1.05; in assay [2] it was 0.845; in assay [3] it was 0.282; in [4], 0.57; in [5], 1.51; in assay [6], 2.09. In addition, the composite z-score amounted to 1.19 in assay [7], 1.47 in [9] and 0.0053 in assay [10]. Also, in assay [8], the z-score was -1.52 (inactive).

For the compound `O=C1c2ccccc2[C@@]2(Cc3ccccc3N(CCN3CCOCC3)C2=O)[C@H](c2ccc(CO)cc2)N1Cc1ccccc1`, the composite z-score in [1] is -0.0459; in assay [2], -0.374; in assay [3] it was -0.166; in assay [4], -0.318; in [5] it was -0.933; in assay [6], -0.561. The values for the composite z-score in assay [7], in [9] and in assay [10] were -0.86, -0.0633 and -0.0618, respectively. The z-score in assay [8] is -0.0352 (inactive).

As to `[N-]=[N+]=Nc1ccccc1[C@H]1OC(c2ccc(OCCCO)cc2)=N[C@@]1(Cc1ccccc1)C(=O)O`, the composite z-score turned out to be 0.0481 in assay [1]; 0.466 in [2]; 0.0363 in [3]; 0.641 in assay [4]; 1.05 in assay [5]; 1.69 in [6]. For the same compound, the composite z-score was 1.3 in [7], 0.693 in assay [9] and -0.374 in [10]. In addition, in [8], the z-score was 1.02 (inactive).

As for `COC(=O)[C@@]1(Cc2ccc(OC)cc2)[C@H]2c3cc(C(=O)N4CCCC4)n(Cc4ccsc4Br)c3C[C@H]2CN1C(=O)c1ccccc1`, the composite z-score was 0.588 in assay [1]; -0.594 in [2]; -0.1 in [3]; 0.188 in [4]; 1.6 in assay [5]; 1.68 in [6]. Moreover, the composite z-score in [7] was 1.08; in [9], 1.37; in assay [10], -0.367. In addition, in [8], the z-score is 3.4 (inactive).

As to `[N-]=[N+]=NCc1ccccc1[C@H]1OC(c2ccc(OCCCO)cc2)=N[C@@]1(Cc1ccccc1)C(=O)NCc1ccccc1`, the composite z-score was -0.0101 in [1]; 0.742 in assay [2]; -0.0184 in assay [3]; 1.27 in assay [4]; 1.24 in [5]; 2.05 in [6]. Further, the values for the composite z-score in assay [7], in assay [9] and in assay [10] were 0.921, 0.513 and -0.331, respectively. Moreover, in assay [8], the z-score is -1.5 (inactive).

On to `C=CC[C@]12N=C(c3ccc(OCCCO)cc3)O[C@H]1c1ccccc1N(Cc1ccccc1)C2=O`, for which the composite z-score was 1.67 in assay [1]; 0.473 in assay [2]; -0.0316 in assay [3]; -0.138 in assay [4]; 0.877 in [5]; 0.138 in assay [6]. The composite z-score in assay [7] is 0.774; in [9], 0.625; in [10], 0.0176. Besides, the z-score in [8] was -2.33 (inactive).

With `COc1ccc([Si](C)(C)[C@@H]2[C@@H](CC(=O)N3Cc4ccccc4C[C@H]3CO)O[C@]3(C(=O)N(C)c4c(Br)cc(C)cc43)[C@H]2C)cc1`, the composite z-score was -0.184 in assay [1]; 1.03 in [2]; -0.083 in assay [3]; 0.441 in assay [4]; 0.557 in assay [5]; 0.815 in assay [6]. The composite z-score in assay [7] is 1.12; in assay [9] it was 0.16; in assay [10], -0.0672. Further, the z-score in assay [8] is -3.35 (inactive).

Turning to `C=CCNC(=O)[C@@H]1[C@H]2C(=O)O[C@H](c3ccccc3)[C@H](c3ccccc3)N2[C@H](c2ccccc2OCCO)[C@@]12C(=O)N(C(=O)OCCOC)c1ccc(C#CCNC(N)=O)cc12`, the composite z-score is -0.14 in assay [1]; 0.428 in [2]; -0.0864 in [3]; 0.354 in [4]; 0.524 in assay [5]; 1.27 in assay [6]. For the same compound, the composite z-score in assay [7] was 0.958; in assay [9] it was -0.0306; in [10], 0.251. For the same compound, in assay [8], the z-score is -0.623 (inactive).

Take `O=C1NC(=O)C2C1C=CC(C(O)c1cccc3ccccc13)N2Nc1ccccn1` (stereo not given): the composite z-score in assay [1] was -0.0559; in [2], 0.143; in [3] it was -0.0281; in assay [4], 0.357; in [5], 1.19; in assay [6] it was 0.961. For the same compound, the composite z-score in [7] was 0.39; in [9] it was 0.125; in assay [10], -0.242. In addition, the z-score in assay [8] is 0.661 (inactive).

With `C=CCC(OC(C)=O)[C@@H]1[C@@H](N(Cc2ccc(-c3cccc(C(F)(F)F)c3)o2)C(=O)c2ccc(-c3ccccc3)cc2)c2cc(OCCCO)ccc2N1C(=O)c1ccc(-c2ccccc2)cc1` (stereo not given in full), the composite z-score was 0.0961 in [1]; -0.233 in assay [2]; -0.0242 in [3]; 0.232 in assay [4]; 0.242 in [5]; 0.0249 in assay [6]. The composite z-score in assay [7] is -0.825; in [9], 0.13; in assay [10] it was -0.0994. Further, the z-score in assay [8] was -0.245 (inactive).

For `CN1C(=O)[C@]2(Cc3ccccc3)N=C(c3ccc(OCCCO)cc3)O[C@@H]2c2ccccc21`, the composite z-score in assay [1] was 0.547; in assay [2], 0.758; in assay [3], -0.0333; in [4] it was 0.802; in assay [5], 0.826; in assay [6], 1.36. Besides, the composite z-score in assay [7] is 1.35; in [9], 0.265; in assay [10], 0.12. In addition, the z-score in assay [8] was -0.113 (inactive).

On to `CC(C)C(CO)N1C(=O)[C@@H]2[C@H]3C(=O)OCC=C[C@H]3OC23C=CCN(C(C)C)C(=O)[C@@H]13` (stereo not given in full), for which the composite z-score is -0.25 in [1]; -0.615 in [2]; -0.187 in assay [3]; -0.271 in assay [4]; -0.142 in assay [5]; 0.814 in assay [6]. Besides, the composite z-score in assay [7] is -0.677; in assay [9], -0.422; in [10] it was -0.374. In addition, the z-score in assay [8] was -0.724 (inactive).
